Molecules are shown by their SMILES. The campaign covered roughly 310,000 compounds. About 2,200 (0.71%) showed an effect of 50% or more. Effects have a minus sign here. The sample as a whole holds a higher share of strong results than the screen did.

These results are taken from article PMC4336329 (PLoS ONE, 2015).

Chain of human ether-à-go-go-related gene (hERG) potassium channel (Q12809 whole entry, looked up): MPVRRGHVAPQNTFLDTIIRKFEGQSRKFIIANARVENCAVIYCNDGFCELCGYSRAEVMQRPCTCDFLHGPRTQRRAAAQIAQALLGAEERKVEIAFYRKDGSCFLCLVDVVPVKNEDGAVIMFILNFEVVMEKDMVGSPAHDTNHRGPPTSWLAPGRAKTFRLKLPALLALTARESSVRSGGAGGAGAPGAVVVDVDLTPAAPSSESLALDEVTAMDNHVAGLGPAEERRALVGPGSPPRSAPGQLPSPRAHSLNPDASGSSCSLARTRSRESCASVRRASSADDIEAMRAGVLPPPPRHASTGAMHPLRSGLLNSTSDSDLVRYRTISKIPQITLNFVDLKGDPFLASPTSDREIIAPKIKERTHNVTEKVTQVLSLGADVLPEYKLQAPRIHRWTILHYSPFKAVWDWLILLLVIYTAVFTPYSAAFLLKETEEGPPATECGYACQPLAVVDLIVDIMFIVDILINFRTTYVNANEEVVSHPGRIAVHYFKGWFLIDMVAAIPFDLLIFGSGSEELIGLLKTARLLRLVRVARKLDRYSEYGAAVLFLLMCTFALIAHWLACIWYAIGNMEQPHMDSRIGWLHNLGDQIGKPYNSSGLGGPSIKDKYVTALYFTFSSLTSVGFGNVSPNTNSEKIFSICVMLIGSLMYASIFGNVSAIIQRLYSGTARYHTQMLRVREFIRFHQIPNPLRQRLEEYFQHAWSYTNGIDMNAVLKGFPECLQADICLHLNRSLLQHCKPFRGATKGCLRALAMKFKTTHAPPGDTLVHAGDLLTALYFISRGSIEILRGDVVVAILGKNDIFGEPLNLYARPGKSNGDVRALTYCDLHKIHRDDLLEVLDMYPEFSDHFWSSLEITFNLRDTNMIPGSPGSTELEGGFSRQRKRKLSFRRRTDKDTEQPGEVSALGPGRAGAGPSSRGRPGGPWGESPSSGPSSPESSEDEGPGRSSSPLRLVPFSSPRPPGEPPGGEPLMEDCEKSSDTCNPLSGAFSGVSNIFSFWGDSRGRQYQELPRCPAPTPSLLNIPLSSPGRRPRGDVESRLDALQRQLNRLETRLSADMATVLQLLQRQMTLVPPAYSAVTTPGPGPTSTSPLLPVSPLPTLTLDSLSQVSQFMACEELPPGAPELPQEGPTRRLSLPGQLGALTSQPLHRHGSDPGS

This assay concerns the target human ether-à-go-go-related gene (hERG) potassium channel (human, UniProt Q12809). As to the kind of experiment: primary screen, population patch clamp on CHO cells stably expressing hERG; higher = less effect of the substance.
Turning to `O=C(CSc1ccc2nnc(-c3ccccn3)n2n1)Nc1ccc2c(c1)OCCO2`, the “hERG current change (%, negative = inhibition) at 1uM” value is on record as -2.96%.

As for `C=CCn1c(SCC(=O)NCc2ccc3c(c2)OCO3)nnc1-c1cccnc1`, the “hERG current change (%, negative = inhibition) at 1uM” value is listed as 8.01%.

Turning to `COc1ccc(C(=O)NC(=S)N2CCCCC2)cc1[N+](=O)[O-]`, the “hERG current change (%, negative = inhibition) at 1uM” value was 5.8%.

`CC(Nc1nc(N2CCCC2)nc2ccccc12)c1ccccc1` (stereo not shown): the “hERG current change (%, negative = inhibition) at 1uM” value is recorded as -84.6%.

As for `O=[N+]([O-])c1ccc(S(=O)(=O)N(CC(O)CN2CCCCC2)c2ccccc2)cc1` (stereo not shown), the “hERG current change (%, negative = inhibition) at 1uM” value is recorded as -80.4%.

For `O=C(NC1CC1)c1ccc2snnc2c1`, the “hERG current change (%, negative = inhibition) at 1uM” value was 6.14%.

For `COc1cccc(NC(=O)CCN2CCC(C(N)=O)CC2)c1`, the “hERG current change (%, negative = inhibition) at 1uM” value is 16.9%.

Consider `Cc1csc(NC(=O)CSc2nncs2)n1`, for which the “hERG current change (%, negative = inhibition) at 1uM” value was 8.29%.

Take `COc1ccccc1NS(=O)(=O)c1ccc(C)c(C(=O)NCC2CCCO2)c1` (stereo not shown): the “hERG current change (%, negative = inhibition) at 1uM” value was determined as -14.5%.

As for `CC(=O)Nc1ccc(S(=O)(=O)NC2(C(F)(F)F)NC(=O)N(c3ccccc3F)C2=O)cc1` (stereo not shown), the “hERG current change (%, negative = inhibition) at 1uM” value is on record as 19.3%.

As to `Cc1cccc(N2C(=O)NC(=O)/C(=C\c3cnn(-c4ccccc4)c3)C2=O)c1`, the “hERG current change (%, negative = inhibition) at 1uM” value worked out at 12.6%.

For `Cc1ccc(S(=O)(=O)N2CCC(C(=O)OCC(=O)N(CC(C)C)C3CCS(=O)(=O)C3)CC2)cc1C` (stereo not shown), the “hERG current change (%, negative = inhibition) at 1uM” value was 10.8%.

With `Cc1ccc(NCc2nnc(SCC(=O)NCc3ccco3)n2CC2CCCO2)cc1Cl` (stereo not shown), the “hERG current change (%, negative = inhibition) at 1uM” value is listed as -5.15%.

Regarding `Cc1ccc(OCC(O)CN2CCN(c3ccc(C)cc3)CC2)cc1` (stereo not shown), the “hERG current change (%, negative = inhibition) at 1uM” value turned out to be -3.83%.

As for `CCOC(=O)COc1ccc(N)cc1CC(NC(C)=O)(C(=O)OCC)C(=O)OCC`, the “hERG current change (%, negative = inhibition) at 1uM” value is -69.6%.

For `O=C(CN1CCN(c2ccccc2O)CC1)Nc1ccc([N+](=O)[O-])cc1Br`, the “hERG current change (%, negative = inhibition) at 1uM” value is on record as 7.54%.

On to `c1ccc(-n2nnnc2-n2ccnc2)cc1`, for which the “hERG current change (%, negative = inhibition) at 1uM” value is listed as 2.97%.

Take `C/C(=N\O)c1ccc2c(c1)OCCO2`: the “hERG current change (%, negative = inhibition) at 1uM” value is on record as 12.6%.

For `CCOC(=O)N1CCN(c2ncnc3c2oc2nc(C(C)C)c4c(c23)CCC4)CC1`, the “hERG current change (%, negative = inhibition) at 1uM” value was 6.16%.

Turning to `Cc1ccc(C)c2c(N)c3c(nc12)CCCCC3.O=C(O)c1cncc(Br)c1`, the “hERG current change (%, negative = inhibition) at 1uM” value was -51.9%.

Regarding `CCc1noc(C)c1C(=O)Nc1sc(C(=O)N(C)C)c(C)c1C(=O)OC`, the “hERG current change (%, negative = inhibition) at 1uM” value turned out to be -6.16%.

With `Br.CCOC(=O)c1c(CSC(=N)N)n(-c2ccc(C)cc2)c2cc(Br)c(OC(C)=O)cc12`, the “hERG current change (%, negative = inhibition) at 1uM” value was -36.7%.

Turning to `OCCC1CN(C2CCN(c3ccccc3)CC2)CCN1Cc1ccc(F)c(F)c1` (stereo not shown), the “hERG current change (%, negative = inhibition) at 1uM” value was -71.1%.

Turning to `CCOCCCn1c(=N)c(S(=O)(=O)c2ccccc2)cc2c(=O)n3cc(C)ccc3nc21`, the “hERG current change (%, negative = inhibition) at 1uM” value is listed as 11.3%.

As to `COc1ccc(N2CCN(C(=O)/C=C/c3ccco3)CC2)cc1`, the “hERG current change (%, negative = inhibition) at 1uM” value came out at 6.52%.

Regarding `Cc1ccc(-c2nn3nnnc3c3ccccc23)cc1C`, the “hERG current change (%, negative = inhibition) at 1uM” value stood at -5.22%.

Consider `Cc1ccc(Nc2nc(N)c([N+](=O)[O-])c(NCc3ccccc3)n2)cc1`, for which the “hERG current change (%, negative = inhibition) at 1uM” value is 8.5%.

Regarding `N=c1c(C(=O)NC2CCCCC2)cc2c(=O)n3ccccc3nc2n1CC1CCCO1` (stereo not shown), the “hERG current change (%, negative = inhibition) at 1uM” value is reported as -79.2%.
